From PubChem BioAssay AID686978 (National Center for Advancing Translational Sciences (NCATS), 2013) come the findings set out here.

In all, about 420,000 compounds went through this assay and about 64,000 (15%) were called active. Another 27% or so got no clear call; they are omitted. The call rests on the fitted dose curve; in most records, active means well fitted inhibition curve with a large enough effect; inconclusive means small, poorly fitted or top-dose-only effect; inactive means flat fitted curve, though single readings scatter. A selection follows. Where a call stands in place of a potency, no number is given.
Potency means the concentration at half of the fitted maximal effect.

The test can be described thus: qHTS for Inhibitors of human tyrosyl-DNA phosphodiesterase 1 (TDP1): qHTS in cells in absence of CPT. Further: nearly all actives have a fitted effect of over 55% in size. To be noted: DT40 Tdp1-/- hTDP1 cells, no CPT, ATP luminescence, 48 h; activity change, negative = growth inhibition: at 46.2 µM (top of the series). Summed up: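 Seeded 400 DT40-hTDP1 cells/well (vehicle DMSO, no 20 nM CPT); pinned compounds; ≥48 hr at 37 °C; CellTiter-Glo luminescence as viability measure.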
On the technique in general: Quantitative high-throughput screening tests each substance at several concentrations.
For the compound `Cc1ccccc1NC(=O)CCOc1ccccc1`, the Potency entry is “inactive”. Turning to `COc1ccc(-c2nc3c(s2)CCc2onc(-c4ccc(OC)cc4)c2-3)cc1`, the Potency is 16.4 µM (active). Regarding `CCOCCCNC(=O)c1cn(CC)c2ccc(S(=O)(=O)N3CCc4ccccc4C3)cc2c1=O`, the Potency is 16.4 µM (active). On to `CC/C=C/C(=O)N1CC2(CC(c3cccc(NC(=O)CC)c3)=NO2)C[C@H]1C(N)=O` (some centres not stated), for which the Potency entry is “inactive”.

Regarding `CC(=O)c1ccc(Cc2ncc(C(F)(F)F)cc2Cl)s1`, the Potency entry is “inactive”. As for `COC(=O)Cn1nc(-c2ccccc2)c2cc(Cl)ccc21`, the entry is “inactive”. As for `CCN1CCN(C(C(=O)NC2CCCC2)c2cc3c(cc2[N+](=O)[O-])OCO3)CC1` (configuration not stated), the entry is “inactive”. The same measure for `C=CCOC(=O)C1=C(C)OC(N)=C(C#N)C1c1ccc(F)cc1` (configuration not stated): 29.1 µM (active); for `COc1cc2nnn(-c3ccncc3)c2cc1OC`: “inactive”; for `Cc1nc(CC(=O)NNS(=O)(=O)c2ccc(F)c(Cl)c2)cs1`: “inactive”. For the compound `COc1ccc(Br)cc1S(=O)(=O)N1CCN=C1C`, the Potency result was “inactive”.

Take `CO/N=C(\N)c1ccc([N+](=O)[O-])cc1`: the Potency result was “inactive”. The same measure for `O=C(CSc1ncnc2c1oc1ccccc12)NC1CCCC1`: “inactive”; for `CCc1noc(C)c1C(=O)N1CCCSC1=Nc1ccccc1OC`: “inactive”; for `Cc1cccc2cc(CN(Cc3nnnn3Cc3ccccc3)C3CCCC3)c(=O)[nH]c12`: 12.6 µM (active). The same measure for `O=C(Nc1cccc(Cc2ccccc2)c1)Nc1ccc2nc([C@@H]3O[C@H](CO)[C@@H](O)[C@H](O)[C@H]3O)[nH]c2c1`: “inactive”. The same measure for `Cc1noc(C)c1NC(=O)Nc1ccc2c(c1)C(=O)N([C@H](C)CO)C[C@H](C)[C@@H](CN(C)C(=O)Nc1ccccc1)O2`: “inactive”; for `CC1(C(=O)O)CCC(C(=O)Nc2ccc(Cl)c(Cl)c2)C1(C)C` (configuration not stated): “inactive”; for `COc1ccc(NC(=O)CN(C)C(=O)/C=C/c2cn(Cc3ccccc3)nc2-c2cccnc2)cc1`: “inactive”.

For `CCN(CC)C(=O)c1ccc(O)c(OC)c1`, the Potency result was “inactive”. Consider `C=C1C([C@@]2(C)C(OC(C)=O)CC(=O)O[C@@](C)(COC(C)=O)C2CC(=O)OC)C(OC=O)C(OC(=O)C(O)C(C)CC)[C@]2(C)C(c3ccoc3)CC(=O)C12O` (some centres not stated), for which the Potency is 4.61 µM (active).

In the case of `Cc1ccc(-c2nnc(SCc3ccccc3C)o2)cc1`, the Potency result was “inactive”. The same measure for `OCCNCCCCOc1ccccc1F`: “inactive”. The same measure for `COc1ccc(-n2nc(C(=O)NCCc3ccc(Cl)cc3)c3c4ccccc4n(C)c3c2=O)cc1Cl`: 13 µM (active); for `C=CCOc1ccccc1/C=N/NC(=O)Cc1ccccc1`: “inactive”; for `O=C(Nc1nnc(SCc2ccccc2Cl)s1)c1cccc([N+](=O)[O-])c1`: “inactive”.

Turning to `COc1ccc(N(CC(=O)Nc2ccc(F)c(F)c2)S(=O)(=O)c2c(C)[nH]c(=O)[nH]c2=O)cc1`, the Potency result is “inactive”. The same measure for `Cc1ccc(S(=O)(=O)N2[C@@H](c3cccc(Cl)c3)C(C(=O)O)=CC[C@H]2c2ccc(Cl)c(Cl)c2)cc1`: “inactive”; for `O=C(C[C@H]1CC[C@H]2[C@@H](COC[C@H](O)CN2C(=O)c2ccccn2)O1)N1CCN(c2ccccc2)CC1`: “inactive”. As for `Nc1ccc(C(=O)N2CCN(S(=O)(=O)c3ccc(Cl)cc3)CC2)cc1[N+](=O)[O-]`, the entry is “inactive”; as for `S=C(NCCC1=CCCCC1)Nc1ccccc1`, 23.1 µM (active); as for `CCOC(=O)[C@]12CCCC=C1N(CCC1=CCCCC1)C(=O)[C@H](CC(=O)N1CCSCC1)C2`, 16.4 µM (active).

Regarding `NC(=O)C1CCN(C(=O)COc2cccc3cccnc23)CC1`, the Potency entry was “inactive”. For the compound `COc1ccc(NS(=O)(=O)c2ccc(Oc3c(C#N)cccc3C#N)cc2)cc1`, the Potency was 5.8 µM (active). The same measure for `COc1ccc(CCNC(=O)Cc2ccc(C)cc2)cc1OC`: “inactive”.

On to `O=C1NC[C@@H](c2ccccc2)OC(=O)[C@H](Cc2ccc(F)cc2)CC/C=C/C[C@H]1CC(=O)N(CCO)Cc1ccccc1`, for which the Potency was 14.6 µM (active). For the compound `CC(C)(C)OC(=O)N(Cc1ccco1)S(=O)(=O)c1ccccc1Br`, the Potency result is “inactive”. The same measure for `Cc1ccc(S(=O)(=O)N2CCC(=O)N([C@H](COCc3ccccc3)Cc3ccccc3)CC2)cc1`: 18.4 µM (active); for `COc1cccc(NC(=O)C(C)Oc2ccccc2)c1` (configuration not stated): “inactive”. The same measure for `O=S(=O)(Nc1ccc(-c2ccc(N3CCOCC3)nn2)cc1)c1cc(Cl)ccc1Cl`: “inactive”; for `CN(C(=O)CC1C(=O)NCCN1Cc1ccc(F)cc1Cl)C1CCCCC1` (configuration not stated): “inactive”. The same measure for `O=C(O)C1CCCN(CCC=C(c2ccccc2)c2ccccc2)C1` (configuration not stated): “inactive”; for `Cn1c(NC(=O)c2ccc3c(c2)OCO3)cc(=O)n(C)c1=O`: “inactive”. As for `CSc1ccc(S(=O)(=O)N2CCC(C(=O)NCCc3ccccc3)CC2)cc1`, the Potency result is “inactive”.

With `CCC(C)N1CC(=O)N2Cc3[nH]c4ccccc4c3C[C@H]2C1=O` (some centres not stated), the Potency entry was “inactive”. With `CSc1ccc(S(=O)(=O)NCc2ccc(Cl)cc2)cc1`, the Potency result was “inactive”.

`CCN(CC(=O)NC(=O)NCc1ccccc1)Cc1nc2ccccc2c(=O)[nH]1`: the Potency result was “inactive”.

Regarding `CCCC(=O)Nc1ccc2c(c1)nc(CCNC(=O)c1ccco1)n2C`, the Potency result is “inactive”. With `O=C(NNC(=O)c1cccnc1)Nc1ccccc1`, the Potency entry is “inactive”. The same measure for `Cc1cc(=O)n2nc(N3CCCC3C(=O)NCCCN3CC(C)CC(C)C3)sc2n1` (configuration not stated): “inactive”. `COc1cccc2cc(-c3nc(Cl)c4c5c(sc4n3)CC(C)CC5)c(=O)oc12` (configuration not stated): the Potency entry was “inactive”. As for `CC1(C)Oc2ccc(C(=O)N3CCOCC3)cc2N(CC(=O)Nc2ccccc2)C1=O`, the entry is “inactive”; as for `C#CC(C)(CC)NC(=O)Cn1nnc(-c2ccc(OCc3c(F)cccc3Cl)cc2)n1` (configuration not stated), 18.4 µM (active). In the case of `Cc1ncc([N+](=O)[O-])n1CCOC(=O)c1ccc(Br)cc1`, the Potency entry was “inactive”. Consider `COc1cccc(Cn2c(=O)cnc3cncnc32)c1`, for which the Potency was 0.731 µM (active).

As for `Cc1occc1C(=O)Nc1cccc(S(=O)(=O)N2CCOCC2)c1`, the Potency result is “inactive”. As for `CC[C@@]1(C(=O)OC)N[C@H](CN(C)C(C)=O)[C@@H]2C(=O)N(C)C(=O)[C@@H]21`, the entry is “inactive”. The same measure for `O=S(=O)(O)c1nc2ccccc2n1Cc1ccc(Cl)cc1`: “inactive”; for `O=C(CSc1nnc(Cn2cnc3ccccc32)o1)c1ccccc1`: 10.3 µM (active); for `CC1Cc2ccccc2N1C(=O)CSc1nnc(C2CC2)n1C` (configuration not stated): “inactive”. For the compound `Cc1cccc(C)c1NC(=O)CSc1ccc([N+](=O)[O-])cn1`, the Potency entry is “inactive”. For the compound `C[C@H]1CN([C@@H](C)CO)C(=O)CCCn2cc(nn2)CO[C@@H]1CN(C)C(=O)Nc1ccccc1`, the Potency entry was “inactive”.

Regarding `O=C1NC(=O)C(CCc2ccccc2)(c2ccccc2)N1` (configuration not stated), the Potency result was “inactive”.

`CC(=O)Nc1c2c(nn1-c1cccc(C)c1)CSC2`: the Potency entry is “inactive”. As for `O=C1CC(c2ccccc2)C(c2ccccc2)=NN1` (configuration not stated), the entry is “inactive”; as for `CCC(=O)c1cc2c(cc1NC(=O)c1cccs1)OCCO2`, “inactive”. Turning to `O=C(Cn1c(=O)n(Cc2ccco2)c(=O)c2ccccc21)NCC1CCCO1` (configuration not stated), the Potency result was “inactive”.
